# Test results reported in the supplement of paper PMC8728848.
# Many of the other results were omitted from the sample, so the strongest signals are more common in it than they were.
# Legend:
# Experiment in all cases: glycan array binding signal (z-score within array); higher = stronger binding
# Conditions in all cases: glycan notation: IUPAC condensed, linker removed
# [1] = target: GlcNAc(b1-2)[GlcNAc(b1-4)]Man(a1-3)[GlcNAc(b1-2)Man(a1-6)]Man(b1-4)GlcNAc(b1-4)GlcNAc
# Procedure, shortened: (§1)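 From the Consortium for Functional Glycomics database, 3228 arrays were curated, keeping only those whose protein sequence was available. Binding is given as a within-array Z-score averaged across arrays sharing a protein sequence and across linkers. Negative Z-scores can be read as non-binding.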
# [2] = target: GlcNAc(b1-2)[GlcNAc(b1-4)]Man(a1-3)[GlcNAc(b1-4)][GlcNAc(b1-2)[GlcNAc(b1-6)]Man(a1-6)]Man(b1-4)GlcNAc(b1-4)[Fuc(a1-6)]GlcNAc
# Procedure, shortened: as §1
# [3] = target: GlcNAc(b1-3)Gal
# Procedure, shortened: as §1
# [4] = target: GlcNAc(b1-3)Gal(b1-4)GlcNAc(b1-2)[GlcNAc(b1-3)Gal(b1-4)GlcNAc(b1-6)]Man(a1-6)[GlcNAc(b1-3)Gal(b1-4)GlcNAc(b1-2)Man(a1-3)]Man(b1-4)GlcNAc(b1-4)GlcNAc
# Procedure, shortened: as §1
# [5] = target: GlcNAc(b1-3)Gal(b1-4)GlcNAc(b1-3)Gal(b1-4)GlcNAc(b1-2)Man(a1-3)[GlcNAc(b1-3)Gal(b1-4)GlcNAc(b1-3)Gal(b1-4)GlcNAc(b1-2)Man(a1-6)]Man(b1-4)GlcNAc(b1-4)GlcNAc
# Procedure, shortened: as §1
# [6] = target: GlcNAc(b1-4)Gal(b1-4)GlcNAc
# Procedure, shortened: as §1
# [7] = target: GlcNAc(b1-4)GlcNAc(b1-4)GlcNAc
# Procedure, shortened: as §1
# [8] = target: GlcNAc(b1-6)Gal(b1-4)GlcNAc
# Procedure, shortened: as §1
# [9] = target: Man(a1-2)Man(a1-3)Man
# Procedure, shortened: as §1
# [10] = target: Man(a1-2)Man(a1-6)[Man(a1-3)]Man(a1-6)[Man(a1-2)Man(a1-2)Man(a1-3)]Man
# Procedure, shortened: as §1
# [11] = target: Man(a1-3)[Man(a1-6)]Man(a1-6)[Man(a1-3)]Man
# Procedure, shortened: as §1
# [12] = target: MurNAc(b1-4)GlcNAc
# Procedure, shortened: as §1
# [13] = target: Neu5Ac(a2-3)Gal(b1-4)GlcNAc(b1-2)[Neu5Ac(a2-3)Gal(b1-4)GlcNAc(b1-4)]Man(a1-3)[GlcNAc(b1-4)][Neu5Ac(a2-3)Gal(b1-4)GlcNAc(b1-4)Man(a1-6)]Man(b1-4)GlcNAc(b1-4)GlcNAc
# Procedure, shortened: as §1
# [14] = target: Neu5Ac(a2-3)Gal(b1-4)GlcNAc(b1-2)[Neu5Ac(a2-3)Gal(b1-4)GlcNAc(b1-6)]Man(a1-6)[Neu5Ac(a2-3)Gal(b1-4)GlcNAc(b1-2)Man(a1-3)]Man(b1-4)GlcNAc(b1-4)GlcNAc
# Procedure, shortened: as §1
# [15] = target: Neu5Ac(a2-3)Gal(b1-4)GlcNAc(b1-3)Gal(b1-4)GlcNAc(b1-3)Gal(b1-4)GlcNAc(b1-2)Man(a1-3)[Neu5Ac(a2-3)Gal(b1-4)GlcNAc(b1-3)Gal(b1-4)GlcNAc(b1-3)Gal(b1-4)GlcNAc(b1-2)Man(a1-6)]GalNAc
# Procedure, shortened: as §1
# [16] = target: Neu5Ac(a2-3)Gal(b1-4)GlcNAc(b1-3)[Neu5Ac(a2-3)Gal(b1-4)GlcNAc(b1-6)]GalNAc
# Procedure, shortened: as §1
# [17] = target: Neu5Ac(a2-3)Gal(b1-4)[Fuc(a1-3)]GlcNAc(b1-3)Gal(b1-4)[Fuc(a1-3)]GlcNAc(b1-3)Gal(b1-4)[Fuc(a1-3)]GlcNAc
# Procedure, shortened: as §1
# [18] = target: Neu5Ac(a2-3)Gal(b1-4)[Fuc(a1-3)]GlcNAc(b1-3)GalNAc
# Procedure, shortened: as §1
# [19] = target: Neu5Ac(a2-3)[GalNAc(b1-4)]Gal(b1-4)GlcNAc
# Procedure, shortened: as §1
# [20] = target: Neu5Ac(a2-6)Gal(b1-4)GlcNAc(b1-2)Man(a1-6)[GlcNAc(b1-2)Man(a1-3)]Man(b1-4)GlcNAc(b1-4)GlcNAc
# Procedure, shortened: as §1
# [21] = target: Neu5Ac(a2-6)Gal(b1-4)GlcNAc(b1-3)Gal(b1-4)GlcNAc(b1-3)Gal(b1-4)GlcNAc(b1-2)Man(a1-3)[Neu5Ac(a2-6)Gal(b1-4)GlcNAc(b1-3)Gal(b1-4)GlcNAc(b1-3)Gal(b1-4)GlcNAc(b1-2)Man(a1-6)]GalNAc
# Procedure, shortened: as §1
# [22] = target: Neu5Ac(a2-6)Gal(b1-4)GlcNAc(b1-3)Gal(b1-4)[Fuc(a1-3)]GlcNAc(b1-3)Gal(b1-4)[Fuc(a1-3)]GlcNAc
# Procedure, shortened: as §1
# [23] = target: Neu5Ac(a2-8)Neu5Ac(a2-3)Gal(b1-4)Glc
# Procedure, shortened: as §1
# [24] = target: Neu5Gc(a2-3)Gal(b1-3)[Fuc(a1-4)]GlcNAc
# Procedure, shortened: as §1
# [25] = target: Neu5Gc(b2-6)Gal(b1-4)GlcNAc
# Procedure, shortened: as §1
binder,measurement,setting,value
SP15308C-bot-338-23-338 (Bacteroides ovatus) (protein) DEWTDEQFKQLISFKTQPGGWGVTDVHVRYANSAKYTYNLPVLVSGSTDNTDDRLVSFSLRDDTLDILNFEKFGNRPELYFRELPQKYYSFPKELTIPAGQSHALLPIEFSLDGLDDSQKWALPLKVCEDANGTYAVNPRKYYRTAVLRPILFNEFSGRFSGSSLLGTMAGESDIKFSSTEIKLNVVTDSIVFFYAGQRTEDYEDRINYKVFLQFTGDKVDSKKDLYKMKIWAENEKLKFNSYSTPTYKVSSEMDATKTYLKHTYIVISDIDFDFVDYTSVPNYEIEYNMKGGLSVSRDLDTRKPDEDQGSDSKWW,glycan array binding signal (z-score),[1],-0.931
same,glycan array binding signal (z-score),[2],-0.818
same,glycan array binding signal (z-score),[3],-0.756
same,glycan array binding signal (z-score),[4],0.124
same,glycan array binding signal (z-score),[5],2.87
same,glycan array binding signal (z-score),[6],-0.205
same,glycan array binding signal (z-score),[7],-0.098
same,glycan array binding signal (z-score),[8],-0.182
same,glycan array binding signal (z-score),[9],0.722
same,glycan array binding signal (z-score),[10],-0.109
same,glycan array binding signal (z-score),[11],0.294
same,glycan array binding signal (z-score),[12],-0.64
same,glycan array binding signal (z-score),[13],-0.025
same,glycan array binding signal (z-score),[14],0.382
same,glycan array binding signal (z-score),[15],0.621
same,glycan array binding signal (z-score),[16],-0.252
same,glycan array binding signal (z-score),[17],-0.739
same,glycan array binding signal (z-score),[18],3.23
same,glycan array binding signal (z-score),[19],-0.753
same,glycan array binding signal (z-score),[20],-0.62
same,glycan array binding signal (z-score),[21],2.46
same,glycan array binding signal (z-score),[22],-0.639
same,glycan array binding signal (z-score),[23],-0.032
same,glycan array binding signal (z-score),[24],0.492
same,glycan array binding signal (z-score),[25],0.812
